Assay outcomes as filed in PubChem.
A selection: hits, their analogues and other compounds. The true share with any hit is near 6.6%.
KB-V1 cytotox: KB-V1 MDR subline cytotoxicity; actives 3.4% (n = 400,000); Potency, µM (top dose mostly 46.1 µM), most hits filed as cytotoxic; KB-V1 MDR cells viability, CellTiter-Glo, 72 h; note: % is set by controls: 0 for no effect and ±100 for the full control effect; nearly all actives have a fitted effect of over 60% in size
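KB-V1 MDR subline cells in DMEM (phenol-red free, 10% FBS) exposed to compounds in qHTS concentration series for 72 h at 37 degrees C. Viability read by CellTiter-Glo luminescence; concentration-effect curves fitted after normalization and correction.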
SW480 rereplic: inducers of DNA re-replication in SW480 colon cancer cells; Potency, µM (series often up to 46.1 µM), for the others: at the top dose re-replication activation, actives largely listed as activators; SW480 DNA re-replication, Hoechst DNA content imaging, 48 h; AID 624297; actives 1.8% (n = 340,000); note: % of control where 0% means no effect; nearly all actives have a fitted effect of over 55% in size
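Image-based read-out: total Hoechst fluorescence of nuclei (405 nm excitation, 500-530 nm emission), with hits raising the fraction of high-intensity nuclei. SW480 colon cells incubated 48 hr with compounds at 37 C.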
KB-3-1 cytotox: kills parental KB-3-1 adenocarcinoma cells; KB-3-1 viability, CellTiter-Glo ATP luminescence, 72 h; Potency, µM (top dose mostly 46.1 µM), usual class: cytotoxic; actives 1.4% (n = 400,000); AID 1347075; note: % is set by controls: 0 for no effect and ±100 for the full control effect; nearly all actives have a fitted effect of over 60% in size
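KB-3-1 parental drug-naive adenocarcinoma cells in DMEM/10% FBS, incubated 72 h at 37 C with pin-transferred compounds across a concentration series. Viability by CellTiter-Glo luminescence; concentration-response curves fitted after normalization.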
RGS4 inh: inhibitors of human regulator of G protein signaling 4. P49798. Transcreener GDP fluorescence polarization, RGS4-accelerated GTP hydrolysis. Potency, µM (titrated, usually from 114 µM), inactives show at the highest dose activity change, negative = inhibition, actives largely listed as inhibitors. actives 0.039% (n = 390,000). AID 504845; note: % is set by controls: 0 for no effect and ±100 for the full control effect; nearly all actives have a fitted effect of over 75% in size
Target sequence (P49798 whole entry, looked up): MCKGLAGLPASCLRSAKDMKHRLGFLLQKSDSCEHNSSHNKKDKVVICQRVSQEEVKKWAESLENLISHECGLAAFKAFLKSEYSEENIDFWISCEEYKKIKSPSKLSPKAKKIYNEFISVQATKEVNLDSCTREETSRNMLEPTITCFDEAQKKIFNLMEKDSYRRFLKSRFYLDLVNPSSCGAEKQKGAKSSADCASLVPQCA
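MLSMR compounds (23 nl, pin-transferred) preincubated 10 min at room temperature with a 500nM (2x) first reagent, then RGS4 at 900nM (2x) plus Transcreener GDP mix added; fluorescence polarization (620/688 nm) read before and after 90 min at 30 °C.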
MCF10A rerep: DNA re-replication induction in MCF 10a cells. MCF 10A DNA re-replication, Hoechst nuclear intensity, 48 h. Potency, µM (series often up to 46.1 µM), inactives show at the highest dose activity, positive = re-replication, usual class: activators. actives 2.9% (n = 350,000). AID 624296; note: % of control where 0% means no effect; nearly all actives have a fitted effect of over 50% in size
TSG101-PTAP inh: blocks PTAP/TSG101 interaction to inhibit HIV-1 budding | Potency, µM (top dose mostly 115 µM), for the others: at the highest dose activity change, negative = inhibition, usual class: inhibitors | Fluorescence polarization, FITC-PTAP peptide / Tsg101 binding | 340,000 tested, under 10 active | AID 493005 | Q99816; active = well fitted inhibition curve with a large enough effect in the main read-out, with a control signal flat, not every such curve was filed as active; inconclusive = small, poorly fitted or top-dose-only effect, or effect the other way, or a change in a side signal; inactive = no such curve, though single readings can be large or run the other way; note: % of control where 0% means no effect
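Steps: Tsg101 binding domain dispensed (10 uM final), compounds pinned in DMSO, FITC-labeled PTAP-motif peptide added (50 nM final); after 20 min binding at room temperature, polarization measured.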
An asterisk follows results filed as active; i = inactive; ? = inconclusive; · = not tested or not shown; [ ] = dose if it differs, or a comment. Unless noted, calls come from the whole dose curve; as a rule, active = well fitted curve in the direction sought with a large enough effect; inconclusive = small, poorly fitted or top-dose-only effect, or another doubt; inactive = no such curve, though single readings can be large; an effect the other way counts as inactive or inconclusive. Potency is the fitted concentration of half-maximal effect.

SMILES	KB-V1 cytotox	SW480 rereplic	KB-3-1 cytotox	RGS4 inh	MCF10A rerep	TSG101-PTAP inh
CCN(CC)c1ccc(C(=O)NCc2ccc3c(c2)CCN3C(=O)c2ccc(F)cc2)cc1	?	·	15µM*	-9%	·	·
CCN(Cc1ccccc1)C(=O)Cn1c(=O)n(-c2cccc(C)c2)c(=O)c2c1c1cc(C)ccc1n2C	i	·	i	-8%	·	·
NC(=O)C1=CC2C3C=CC2(O)C(=O)OC3O1 (configuration not stated)	?	3.7µM*	?	5%	2.9µM*	0%
CCC(CC)C(=O)c1c[nH]c(C(=O)O)c1	i	?	i	-20%	1%	-3%
COc1ccc(CCn2c3c(c(=O)[nH]c2=O)C(NC(=O)c2ccc(C(C)(C)C)cc2)(C(F)(F)F)C(=O)N3)cc1OC (configuration not stated)	i	·	i	-15%	·	·
CC(C)C1C(c2ccccc2)NC(c2ccccc2)CC1(O)c1ccc(F)cc1 (configuration not stated)	i	?	i	-8%	16µM*	0%
CCCS(=O)(=O)c1c(S(=O)(=O)CCC)c2c(C)cccn2c1C(=O)N/N=C/c1cc(O)cc(O)c1	i	6.5µM*	?	13%	?	-5%
COc1ccc2[nH]cc(CCN=C(NC(=O)c3ccccc3F)Nc3nc(C)cc(C)n3)c2c1	?	·	?	-11%	·	·
CCCCNc1c(-c2cccc(SC3CCCCC3)c2)nc2ccc(Cl)cn12	?	-4%	?	5%	26µM*	1%
CC1CCN(C(=O)CSc2nnc(-c3cc4ccccc4cc3O)n2Cc2ccco2)CC1	3.7µM*	15%	?	-37%	7%	-8%
Cc1cccn2c(=O)c3cc(C#N)c(=N)n(Cc4cccnc4)c3nc12	?	1%	i	16%[11.4 µM]	0%	-4%
CCOc1ccc(OCC)c(NC(=O)c2csc3c2CCCC3)c1	·	·	·	-17%	·	·
Cc1cc(C)nc(N/N=C/C2=C(N3CCOCC3)C(=C\c3ccc(Cl)cc3)/CC2)n1	i	?	?	-25%	?	-1%
O=C(NC1CCCCCC1)c1c(O)nc2sccn2c1=O	15µM*	6%	?	8%	-3%	-2%
COC(=O)c1c(SC)nc2ccccc2c1OCc1ccccc1Cl	i	·	i	8%	·	·
Cc1cc(C(=O)COC(=O)c2ccc(CO)cc2)c(C)n1CC1COc2ccccc2O1 (configuration not stated)	i	0%	i	4%	1%	1%
C=CCN(CC=C)C(=O)C(=O)c1cc(C)n(-c2ccc([N+](=O)[O-])cc2)c1C	7.3µM*	-7%	i	-13%	-7%	-3%
CC(C)(C)OC(=O)N1CCC(c2c(C(=O)N3CCN(c4ccc(Cl)cc4)CC3)cnn2-c2ccc(F)cc2F)CC1	?	·	i	-2%	·	·
COc1cc2sc3ccc(-c4ccc5[nH]ccc5c4)cc3c(=O)c2cc1OC	?	?	i	-28%	17%	1%
C=C1C=C(C(F)F)n2ncc(C(=O)N3CCN(c4ccccn4)CC3)c2N1	i	·	i	·	·	·
Cc1ccc(-c2c(C(=O)NCc3ccccc3)oc(=O)c3ccccc23)cc1	?	-2%	i	-23%	3%	-1%
Cc1cc(S(=O)(=O)c2ccc(Cl)cc2)nc(S(=O)(=O)c2ccc(Cl)cc2)c1C#N	?	·	9.2µM*	·	·	·
CCCOc1ccc(NC(=O)C2CC(=O)N/C(=N/N=C(C)/C=C/c3ccc(N(C)C)cc3)S2)cc1 (configuration not stated)	16µM*	18µM*	?	?	5.2µM*	1%
O=C(O)C#CC(=O)O	i	·	i	·	·	·
O=C1NC(=S)N/C1=C/c1cc([N+](=O)[O-])ccc1O	i	10µM*	i	-52%	27%	5%
Cc1[nH]n(-c2ccccc2)c(=O)c1/C=N/Nc1nncc(-c2ccccc2)n1	?	0%	7.3µM*	-31%	3%	-6%
Cc1cc(-c2ccccc2)nc2oc3c(c12)NC(=O)CN(c1ccccc1)C3=O	?	15µM*	i	-5%	4%	2%
